Screen size: about 48,000 compounds; about 13,000 (27%) showed an effect of 50% or more. Some of the results follow.
test system: Wolbachia pipientis; test: Anti-Wolbachia Cell-Based Screen; type: functional; parameters: scale not given: in the data most compounds retested in dose-response had high values; details: 5 µM

SMILES | Percent Effect [%]
Cc1cc(C(=O)N2CCCC(n3cncn3)C2)on1 (configuration not stated) | 105.4
Cc1ccc(C)c(CSc2nnc(C(N)Cc3ccccc3)o2)c1.Cl (configuration not stated) | 112.4
CCn1ccnc1CN1CCN(CC(O)c2ccccc2)CC1 (configuration not stated) | -0.4709
c1ccc2c(c1)CC(Cc1cc(N3CCCC3)cnn1)CO2 (configuration not stated) | 9.635
O=C(Cc1ccc2c(c1)CCO2)N1CCCC1Cn1cccn1 (configuration not stated) | 102
CC(C)c1ccc(NC2CCCN(Cc3ccncc3)C2)cc1 (configuration not stated) | -12.89
CCOC(=O)N1CCC(NC(=O)Nc2cccnc2OCC)CC1 | 102.8
CCN(CC)S(=O)(=O)N1C[C@@H](c2ccccc2)[C@H]2[C@H]1CCCCCN2C | 163.4
CC(C)CN1C[C@@H]2C(=O)NC3(CCN(C(=O)c4cccnc4)CC3)[C@@H]2C1 | 1.9
O=C1CN(C(=O)C2CCCOC2)CCN1Cc1ccc(Cl)cc1 (configuration not stated) | -1.465
Cc1ccc(CN2CCCC3(CCN(Cc4ccc(C)o4)C3)C2)o1 (configuration not stated) | 14.2
Cc1noc(C)c1CN1CCc2ncnc(-c3ccccc3)c2CC1.O=C(O)C(F)(F)F | 91.91
Cc1noc(CCNS(=O)(=O)N2CCCC2c2ccc(C)o2)n1 (configuration not stated) | 4.735
CC1CCCCN1CCNC(=O)NCc1ccc(C#N)cc1F (configuration not stated) | 4.831
COCCc1noc(Cn2ccc3ncccc3c2=O)n1 | -12.09
Cl.O=C([C@H]1CCCO1)N1CCC2(CC1)CNCc1ccccc12 | -10.28
CCn1cnnc1CNC(=O)N(C)Cc1cccc(OC(F)F)c1 | 110.2
CN(C)CCC1CCN(Cc2ccn(C)c(=O)c2)CC1 | 112.8
O=C(CN1CCOC(Cn2cncn2)C1)NC(C1CC1)C1CC1 (configuration not stated) | -5.3
Cc1ccc(NC(=O)N2CCN(C(=O)CC3CCCC3)CC2)s1 | -2.154
COCC(=O)N1CCCN(C(=O)C2Cc3ccccc3CN2C)CC1 (configuration not stated) | -0.0278
CSc1nnc(C2CCN(C(=O)N3CCCC3)CC2)n1C | 86.99
O=C(N[C@@H]1CN(c2ncccn2)C[C@@H]2CCCO[C@@H]21)c1cccnc1.O=C(O)C(F)(F)F.O=C(O)C(F)(F)F | -5.975
CSc1nccn1-c1cccc(C(=O)NCC(F)(F)F)c1 | 95.57
Cc1ncsc1C(=O)N(Cc1cccnc1)C1CC1 | 11.29
O=C(O)C(F)(F)F.c1ccc(N2CCC3(CCCN(c4ncccn4)C3)C2)nc1 (configuration not stated) | 93.44

SMILES | Percent Effect [%]
Cc1nc(CN2CCN(C(=O)CCc3cccc(Cl)c3)CC2)no1 | 2.234
Cc1cccc(NS(=O)(=O)c2cc(C(=O)O)oc2C)c1Cl | -7.287
Cn1ncc2c(N3CCN(CCO)CC3)nc(C3CCCC3)nc21 | 1.132
Cc1ccc(CN(C(=O)NCC(c2cccs2)N(C)C)C2CC2)o1 (configuration not stated) | 16.5
CCn1ccnc1CN1CCCC1Cn1cc(C)cn1 (configuration not stated) | 134.6
CCc1ccc(NC(=O)N2C[C@H]3C[C@H](C(=O)NC(C)C)[C@@H](C2)O3)cc1 | 101
COc1cccc(C(=O)N2CCc3ncnc(C)c3CC2)c1 | -6.547
COCCC(=O)N1CCCC2(CCC(=O)N(CCc3c[nH]cn3)C2)C1 (configuration not stated) | 0.09306
Cc1cc(C(=O)N2CCc3ncc(CN4CCCC4)n3CC2)no1.O=C(O)C(F)(F)F | -20
CCOc1ccccc1C(C(=O)O)N(C)Cc1nc(C)c[nH]1 (configuration not stated) | 110.9
COCc1ccccc1CNC(=O)CN1CCC2(CCOC2)C1 (configuration not stated) | -0.6554
CC(C)C(=O)N1CC2(CCN(CC(C)(C)C)CC2)C1.O=C(O)C(F)(F)F | -18.04
CCc1ccc(S(=O)(=O)NCC2CCN(c3cnccn3)CC2)s1 | 118.2
O=C1CC(c2cccs2)Cc2[nH]c(=O)c(C(=O)NC3CCCC3)cc21 (configuration not stated) | 7.726
CSc1sc(NC(=O)Cc2c(C)nc(C)[nH]c2=O)nc1C | -3.918
CN(C(=O)c1ccc(NC(=O)c2cc[nH]n2)cc1)C1CCCCC1 | -4.101
CCCn1cnnc1CNC(=O)C1COc2ccc(OC)cc2C1 (configuration not stated) | -4.97
CC1COCCN1Cc1nc(-c2cccs2)no1 (configuration not stated) | 6.189
Cc1cccc(C)c1CNC1(CCO)CCOCC1 | 0.8259
O=C(NCc1cnc2n1CCN(Cc1nccs1)CC2)C1CCC1.O=C(O)C(F)(F)F | 95.25
CN(C)C(=O)CCNC(=O)NCc1ccc(Br)cc1Cl | 9.255
CC1CCN(C(=O)C2(Cc3cc(C4CCOC4)no3)CCNCC2)CC1.Cl (configuration not stated) | 189.1
CNC(=O)CC1CCN(Cc2nc(-c3cccc(Cl)c3)oc2C)CC1 | -0.6077
O=C(NCC1CC1)C1CN(Cc2ccncc2)Cc2ccnn2C1.O=C(O)C(F)(F)F.O=C(O)C(F)(F)F.O=C(O)C(F)(F)F (configuration not stated) | 99.23
CC1c2cccn2CCN1S(=O)(=O)N1CCCCCC1 (configuration not stated) | -11.34
COc1ccc2c(c1)CCCC2CC(=O)NCC(C)(C)C(=O)O (configuration not stated) | -16.88

SMILES | Percent Effect [%]
Fc1cccc(CNCC2Cn3nncc3CO2)c1 (configuration not stated) | -13.19
Cn1ncc2c(N3CCN(CCC(N)=O)CC3)nc(C3CCCC3)nc21 | 3.18
CCC(CC)C(=O)NS(=O)(=O)CCc1ccccc1 | -5.917
CC(C)NC(=O)CN1CCC2(CC1)OCCO2 | -0.8474
CCN1C[C@@H]2[C@@H](OC)CCN(C(=O)c3cc(C)nn3CC)[C@@H]2C1.O=C(O)C(F)(F)F | -7.784
Cc1cn2c(CN(C)C(=O)c3nccnc3N)c(C)nc2s1 | -5.585
O=c1ccc(-n2ccnc2)nn1CCNS(=O)(=O)c1ccccc1Cl | -3.668
CCN1CCN(C(=O)NCc2cccc(-c3cnn(C)c3)c2)CC1 | -0.06636
O=C(CN1CCOCS1(=O)=O)NCCc1ccc(Cl)cc1 | 2.599
Cc1cc(S(=O)(=O)Nc2cccc(I)c2)sc1C(=O)O | 5.422
Cc1cc(=O)n(C)cc1NC(=O)NCc1cccc(F)c1 | 28.52
CS(=O)(=O)c1ccc(C(=O)NCc2nc3cc(F)ccc3[nH]2)cc1 | 97.05
COc1ccc(C(C(=O)O)N(C)CCN2CCCC2)c(C)c1 (configuration not stated) | 0.7603
CC1CCN(C(=O)c2cn(-c3cc(N4CCSCC4)ncn3)cn2)CC1 | 12.42
CN(C)c1nc2c(c(=O)[nH]1)CCN(C(=O)c1ccc(=O)[nH]c1)C2 | -0.009534
CCCc1nc(C)c(C(=O)NCCn2ccnc2)s1 | -2.524
CCS(=O)(=O)N1CCC2(CN(Cc3ccc(C)o3)C2)C1 | -24.8
CC(OCC1CC1)C(=O)N1CCCN(c2cccnn2)CC1 (configuration not stated) | -4.711
O=C(Nc1cnccn1)[C@@H]1CC[C@@H]2[C@@H](CCN2Cc2nccs2)O1.O=C(O)C(F)(F)F | 114.9
CC(C)n1ccc2c(NC(=O)c3n[nH]c4c3CCC4)cccc21 | 99.33
CN(C)c1cccc(CNC(=O)Nc2cc(C#N)ccc2Cl)n1 | 19.69
CN1CC2(CCN(C(=O)c3cccnc3)CC2)c2cccc(F)c21.Cl | 104.8
COc1c(C)cnc(CNC(=O)CCOCC(C)C)c1C | 11.08
Cn1cnc(S(=O)(=O)N2CCO[C@H]3[C@@H](OCC4CC4)CC[C@@H]32)c1 | -7.379
Clc1cccc2c3c([nH]c12)CCN(Cc1cc2n(n1)CCNC2)C3 | -8.419
Cn1nnc2c1CCN(CC1CC1)C2COCC1CC1.O=C(O)C(F)(F)F (configuration not stated) | 12.72

SMILES | Percent Effect [%]
COc1ccc(-c2n[nH]cc2CN(C)Cc2nccn2C)c(F)c1 | -1.077
CCc1nc(CN2CCN(C(=O)c3cnccn3)CC2)cs1 | -1.168
CCN(CCNCc1cccc(C#N)c1)C1CC1 | -10.23
CC(C)C(c1cccnc1)N(C)C(=O)Cc1c(F)cccc1F (configuration not stated) | 1.062
Cc1ccc(-c2cn(C3CCN(C(=O)[C@H]4CCCO4)CC3)nn2)cc1 | -12.17
CC(C)NCc1nc(-c2ccc3c(c2)OCO3)c[nH]1.Cl.Cl | 8.786
O=C(O)C(F)(F)F.O=C(O)C(F)(F)F.O=C(O)c1cc2c(nc1-c1ccoc1)CCN(CC1CCOC1)CC2 (configuration not stated) | 7.736
COC(=O)c1cccc(C(=O)N(C)Cc2cccc(O)c2)c1 | 112.7
O=C(C[S+]([O-])Cc1cccc(Cl)c1)NC1CCCC1 (configuration not stated) | -4.291
Cc1noc(C)c1-c1n[nH]c2c1CN(S(=O)(=O)c1cccnc1)CC2 | 2.189
CC(=O)N1CCOC2(CCCN(Cc3ccc(Cl)c(C(F)(F)F)c3)C2)C1 (configuration not stated) | -8.143
CC(=O)N1CC(c2ncn(C(C)C)n2)c2cc(C(=O)NC(C)C)ccc21 (configuration not stated) | -2.765
CN(CCn1cccn1)S(=O)(=O)c1cccc(Cl)c1C#N | -13.18
CCS(=O)(=O)N1C[C@H]2CCC[C@@]2(COc2ccccn2)C1.O=C(O)C(F)(F)F | 18.76
CC(=O)c1cnc(NCC2OCCc3ccccc32)nc1C (configuration not stated) | 8.592
CC(=O)Nc1nc(C(=O)NCCOc2cccc(C)c2)cs1 | 7.237
CNC(=O)c1sc(C(NC(=O)c2ccccc2)C2CC2)nc1C (configuration not stated) | 1.807
Cc1n[nH]c(C)c1CCNC(=O)Nc1ccc(S(C)(=O)=O)cc1 | 3.499
COc1cccnc1NC(=O)c1ccc(COCC(F)(F)F)cc1 | 77.14
O=C(O)c1cccc(N2CCC(Oc3cccc(F)c3)CC2)n1 | 3.827
CN(Cc1ncc(C(C)(C)C)o1)CC1CCCN1c1cccnn1 (configuration not stated) | 16.2
Cn1ncnc1-c1ccnc(NCc2ccncc2)n1 | 2.269
CCc1oc(C(=O)N2CCC(N(CC)C(C)=O)C2)cc1CN(CC)CC (configuration not stated) | 93.17
CS(=O)(=O)NC1CCN(C(=O)c2ccc3ccccc3c2)C1 (configuration not stated) | -0.4422
